# Laboratory results from publication PMC7862700, “An all-to-all approach to the identification of sequence-specific readers for epigenetic DNA modifications on cytosine”.
# What was measured:
# Experiment in all cases: DAPPL (digital affinity profiling via proximity ligation, sequencing); 10 mM Tris-HCl pH 7.5, 50 mM NaCl, 1 mM DTT, 4% glycerol, room temperature, 30 min; GST-TFs on glutathione beads, 16-mer random dsDNA library, 0.1% formaldehyde crosslink after washing; high values mean tight binding
# FLI1 = target: T1, FLI1 (Homo sapiens, UniProt Q01543 1-452); conditions: protein: recombinant; tags: N-terminal GST; dsDNA, one strand shown
# T1 sequence: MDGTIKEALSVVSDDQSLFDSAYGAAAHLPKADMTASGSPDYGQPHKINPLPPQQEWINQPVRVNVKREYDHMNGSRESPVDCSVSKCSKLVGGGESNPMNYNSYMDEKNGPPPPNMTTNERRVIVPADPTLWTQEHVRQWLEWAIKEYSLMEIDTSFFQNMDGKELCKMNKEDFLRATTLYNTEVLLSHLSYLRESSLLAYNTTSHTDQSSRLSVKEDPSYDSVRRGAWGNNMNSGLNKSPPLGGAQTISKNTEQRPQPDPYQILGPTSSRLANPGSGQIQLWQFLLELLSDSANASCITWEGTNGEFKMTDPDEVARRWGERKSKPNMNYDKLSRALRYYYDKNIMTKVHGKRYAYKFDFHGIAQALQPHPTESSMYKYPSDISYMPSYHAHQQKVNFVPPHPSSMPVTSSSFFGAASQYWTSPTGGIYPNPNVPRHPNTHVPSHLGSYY
# How it was run: (§1)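 After expression in yeast as GST fusions, human transcription factors were bound to glutathione beads, DNA-barcoded and mixed with a tag-only sample. The pools were incubated with 200 nmole of a 16-mer random double-stranded DNA library in Tris/NaCl/DTT/glycerol buffer (30 min, room temperature), washed and crosslinked with 0.1% formaldehyde. Proximity ligation with BsaI/T4 ligase ran for 1 h at 37 °C, before PCR amplification and sequencing on an Illumina NextSeq500. Binding signal is a hexamer's read frequency for a factor divided by its frequency for the tag-only sample.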
# GABPA = target: T2, GABPA (Homo sapiens, UniProt Q06546 1-454); conditions: protein: recombinant; tags: N-terminal GST; dsDNA, one strand shown
# T2 sequence: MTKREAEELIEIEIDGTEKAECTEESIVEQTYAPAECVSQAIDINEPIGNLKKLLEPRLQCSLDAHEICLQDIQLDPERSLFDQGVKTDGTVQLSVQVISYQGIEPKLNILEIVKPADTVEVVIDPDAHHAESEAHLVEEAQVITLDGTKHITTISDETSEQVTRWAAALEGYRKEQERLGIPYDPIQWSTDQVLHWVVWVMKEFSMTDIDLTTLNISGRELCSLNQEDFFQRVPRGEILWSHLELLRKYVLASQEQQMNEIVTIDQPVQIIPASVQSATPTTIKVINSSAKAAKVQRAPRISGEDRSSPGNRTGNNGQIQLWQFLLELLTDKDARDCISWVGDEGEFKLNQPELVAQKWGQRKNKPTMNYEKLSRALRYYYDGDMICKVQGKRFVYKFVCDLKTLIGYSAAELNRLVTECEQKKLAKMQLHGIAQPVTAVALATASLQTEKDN
# How it was run: as §1
# ERG = target: T3, ERG (Homo sapiens, UniProt P11308 1-479); conditions: protein: recombinant; tags: N-terminal GST; dsDNA, one strand shown
# T3 sequence: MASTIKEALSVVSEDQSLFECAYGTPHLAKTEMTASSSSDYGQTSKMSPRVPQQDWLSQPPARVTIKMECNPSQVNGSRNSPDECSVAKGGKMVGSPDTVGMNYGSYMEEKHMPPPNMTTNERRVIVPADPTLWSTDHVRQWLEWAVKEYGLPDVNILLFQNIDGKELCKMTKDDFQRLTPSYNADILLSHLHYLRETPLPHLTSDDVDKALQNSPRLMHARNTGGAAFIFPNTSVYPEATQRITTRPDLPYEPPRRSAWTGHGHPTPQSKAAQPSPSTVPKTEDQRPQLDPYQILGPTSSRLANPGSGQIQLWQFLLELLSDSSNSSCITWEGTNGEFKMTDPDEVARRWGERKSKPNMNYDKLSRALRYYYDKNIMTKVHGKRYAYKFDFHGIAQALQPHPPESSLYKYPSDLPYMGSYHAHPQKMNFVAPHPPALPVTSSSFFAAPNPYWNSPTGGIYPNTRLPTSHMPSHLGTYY
# How it was run: as §1
# ELF1 = ELF1 (Homo sapiens, UniProt P32519 1-619); conditions: protein: recombinant; tags: N-terminal GST; dsDNA, one strand shown
# ELF1, sequence (P32519 whole entry): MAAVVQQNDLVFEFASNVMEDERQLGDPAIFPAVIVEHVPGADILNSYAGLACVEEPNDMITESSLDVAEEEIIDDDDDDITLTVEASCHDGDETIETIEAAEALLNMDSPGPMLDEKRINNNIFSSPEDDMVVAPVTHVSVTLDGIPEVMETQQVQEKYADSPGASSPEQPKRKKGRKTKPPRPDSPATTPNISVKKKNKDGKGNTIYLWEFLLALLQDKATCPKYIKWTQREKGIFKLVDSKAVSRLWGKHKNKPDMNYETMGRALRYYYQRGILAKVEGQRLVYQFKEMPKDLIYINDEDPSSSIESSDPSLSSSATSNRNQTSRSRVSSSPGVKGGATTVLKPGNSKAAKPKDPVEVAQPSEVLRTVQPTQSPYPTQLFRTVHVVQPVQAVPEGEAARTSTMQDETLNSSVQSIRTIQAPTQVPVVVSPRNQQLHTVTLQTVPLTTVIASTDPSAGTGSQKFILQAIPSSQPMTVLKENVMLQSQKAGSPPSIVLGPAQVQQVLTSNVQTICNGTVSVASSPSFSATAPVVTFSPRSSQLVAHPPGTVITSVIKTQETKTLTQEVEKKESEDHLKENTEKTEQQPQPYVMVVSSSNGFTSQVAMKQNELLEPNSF
# How it was run: as §1
# SPI1 = SPI1 (Homo sapiens, UniProt P17947 1-270); conditions: protein: recombinant; tags: N-terminal GST; dsDNA, one strand shown
# How it was run: as §1
# SPIB = SPIB (Homo sapiens, UniProt Q01892 1-262); conditions: protein: recombinant; tags: N-terminal GST; dsDNA, one strand shown
# SPIB, sequence (Q01892 whole entry): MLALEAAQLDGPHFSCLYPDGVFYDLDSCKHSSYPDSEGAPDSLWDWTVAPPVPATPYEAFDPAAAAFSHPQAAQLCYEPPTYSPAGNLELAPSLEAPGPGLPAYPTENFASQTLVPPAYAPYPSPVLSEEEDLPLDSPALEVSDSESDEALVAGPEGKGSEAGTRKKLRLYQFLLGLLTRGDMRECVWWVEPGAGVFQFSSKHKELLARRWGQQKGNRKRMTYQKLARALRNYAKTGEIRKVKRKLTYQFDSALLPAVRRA
# How it was run: as §1
# ELK3 = target: T4, ELK3 (Homo sapiens, UniProt P41970 1-407); conditions: protein: recombinant; tags: N-terminal GST; dsDNA, one strand shown
# T4 sequence: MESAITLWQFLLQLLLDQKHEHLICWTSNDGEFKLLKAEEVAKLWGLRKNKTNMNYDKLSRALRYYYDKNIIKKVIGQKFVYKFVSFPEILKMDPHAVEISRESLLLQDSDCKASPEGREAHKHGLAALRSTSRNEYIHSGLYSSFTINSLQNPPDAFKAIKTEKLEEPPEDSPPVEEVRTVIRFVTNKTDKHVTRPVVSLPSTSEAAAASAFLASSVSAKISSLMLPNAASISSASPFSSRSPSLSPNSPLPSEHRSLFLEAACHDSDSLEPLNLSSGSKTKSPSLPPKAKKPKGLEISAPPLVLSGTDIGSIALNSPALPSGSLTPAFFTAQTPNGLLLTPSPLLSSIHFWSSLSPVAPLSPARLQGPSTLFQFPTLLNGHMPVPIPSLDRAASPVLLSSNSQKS
# How it was run: as §1
# FEV = target: T5, FEV (Homo sapiens, UniProt Q99581 1-238); conditions: protein: recombinant; tags: N-terminal GST; dsDNA, one strand shown
# T5 sequence: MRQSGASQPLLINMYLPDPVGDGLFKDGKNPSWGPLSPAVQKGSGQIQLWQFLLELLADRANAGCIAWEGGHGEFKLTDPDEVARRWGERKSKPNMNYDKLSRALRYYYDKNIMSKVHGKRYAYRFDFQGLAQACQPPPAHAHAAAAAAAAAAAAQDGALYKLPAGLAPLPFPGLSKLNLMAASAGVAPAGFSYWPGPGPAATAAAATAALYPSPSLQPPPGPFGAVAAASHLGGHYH
# How it was run: as §1
# ETV5 = ETV5 (Homo sapiens, UniProt P41161 1-510); conditions: protein: recombinant; tags: N-terminal GST; dsDNA, one strand shown
# ETV5, sequence (P41161 whole entry): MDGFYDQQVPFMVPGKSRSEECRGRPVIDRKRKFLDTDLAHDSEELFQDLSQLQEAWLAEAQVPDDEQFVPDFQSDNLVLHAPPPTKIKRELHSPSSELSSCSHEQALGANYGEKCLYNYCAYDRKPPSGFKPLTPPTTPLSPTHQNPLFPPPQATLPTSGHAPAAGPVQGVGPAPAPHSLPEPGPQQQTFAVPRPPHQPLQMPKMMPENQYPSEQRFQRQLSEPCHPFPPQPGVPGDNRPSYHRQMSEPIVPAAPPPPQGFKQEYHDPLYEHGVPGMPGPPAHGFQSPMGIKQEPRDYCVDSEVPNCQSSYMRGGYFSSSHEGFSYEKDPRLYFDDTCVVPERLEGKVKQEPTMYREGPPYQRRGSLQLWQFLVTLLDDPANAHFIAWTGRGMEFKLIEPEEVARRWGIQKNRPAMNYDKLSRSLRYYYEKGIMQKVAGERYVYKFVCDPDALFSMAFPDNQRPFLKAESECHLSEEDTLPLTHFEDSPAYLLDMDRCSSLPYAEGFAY
# How it was run: as §1
# HSF1 = HSF1 (Homo sapiens, UniProt Q00613 1-529); conditions: protein: recombinant; tags: N-terminal GST; chain copies: 3; dsDNA, one strand shown
# HSF1, sequence (Q00613 whole entry): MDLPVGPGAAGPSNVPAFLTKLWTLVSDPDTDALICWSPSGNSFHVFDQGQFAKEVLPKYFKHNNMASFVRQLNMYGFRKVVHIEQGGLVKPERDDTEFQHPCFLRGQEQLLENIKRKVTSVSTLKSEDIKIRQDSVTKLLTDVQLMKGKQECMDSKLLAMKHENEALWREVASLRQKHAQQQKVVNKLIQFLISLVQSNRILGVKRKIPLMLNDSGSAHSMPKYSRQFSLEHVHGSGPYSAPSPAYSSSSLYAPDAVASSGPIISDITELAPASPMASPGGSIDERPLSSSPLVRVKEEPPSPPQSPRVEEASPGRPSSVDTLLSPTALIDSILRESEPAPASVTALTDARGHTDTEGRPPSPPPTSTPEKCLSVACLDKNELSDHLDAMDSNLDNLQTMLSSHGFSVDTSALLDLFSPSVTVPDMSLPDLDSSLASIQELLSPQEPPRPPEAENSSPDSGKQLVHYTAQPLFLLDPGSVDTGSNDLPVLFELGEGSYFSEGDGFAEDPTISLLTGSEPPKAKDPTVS
# How it was run: as §1
# SPIC = target: T6, SPIC (Homo sapiens, UniProt Q8N5J4 1-248); conditions: protein: recombinant; tags: N-terminal GST; dsDNA, one strand shown
# T6 sequence: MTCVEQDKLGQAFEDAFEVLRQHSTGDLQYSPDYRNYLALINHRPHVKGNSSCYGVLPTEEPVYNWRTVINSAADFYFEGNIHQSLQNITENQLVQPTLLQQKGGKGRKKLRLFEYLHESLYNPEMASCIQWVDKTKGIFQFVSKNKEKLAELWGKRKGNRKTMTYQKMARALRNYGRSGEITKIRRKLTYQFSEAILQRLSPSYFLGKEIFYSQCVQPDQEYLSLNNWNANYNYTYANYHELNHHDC
# How it was run: as §1
# ELF4 = ELF4 (Homo sapiens, UniProt Q99607 1-663); conditions: protein: recombinant; tags: N-terminal GST; dsDNA, one strand shown
# ELF4, sequence (Q99607 whole entry): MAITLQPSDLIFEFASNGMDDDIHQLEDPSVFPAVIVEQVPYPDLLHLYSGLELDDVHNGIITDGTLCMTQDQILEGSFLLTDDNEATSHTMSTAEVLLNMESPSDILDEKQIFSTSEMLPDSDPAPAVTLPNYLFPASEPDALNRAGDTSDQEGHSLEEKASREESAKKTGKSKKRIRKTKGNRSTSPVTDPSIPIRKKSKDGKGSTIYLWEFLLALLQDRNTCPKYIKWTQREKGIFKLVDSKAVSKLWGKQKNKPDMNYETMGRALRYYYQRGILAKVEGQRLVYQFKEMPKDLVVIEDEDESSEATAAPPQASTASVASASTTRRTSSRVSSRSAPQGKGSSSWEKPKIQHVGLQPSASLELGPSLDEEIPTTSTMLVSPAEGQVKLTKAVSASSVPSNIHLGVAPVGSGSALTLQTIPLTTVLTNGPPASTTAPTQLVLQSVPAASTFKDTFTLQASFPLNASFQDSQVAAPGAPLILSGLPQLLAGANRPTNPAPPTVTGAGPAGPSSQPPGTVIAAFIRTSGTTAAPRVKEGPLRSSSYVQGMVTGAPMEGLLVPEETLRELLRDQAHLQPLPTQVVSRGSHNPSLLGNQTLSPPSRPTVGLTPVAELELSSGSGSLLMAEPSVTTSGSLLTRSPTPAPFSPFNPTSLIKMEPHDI
# How it was run: as §1
# ELK4 = target: T7, ELK4 (Homo sapiens, UniProt P28324-2 1-405); conditions: protein: recombinant; tags: N-terminal GST; dsDNA, one strand shown
# T7 sequence: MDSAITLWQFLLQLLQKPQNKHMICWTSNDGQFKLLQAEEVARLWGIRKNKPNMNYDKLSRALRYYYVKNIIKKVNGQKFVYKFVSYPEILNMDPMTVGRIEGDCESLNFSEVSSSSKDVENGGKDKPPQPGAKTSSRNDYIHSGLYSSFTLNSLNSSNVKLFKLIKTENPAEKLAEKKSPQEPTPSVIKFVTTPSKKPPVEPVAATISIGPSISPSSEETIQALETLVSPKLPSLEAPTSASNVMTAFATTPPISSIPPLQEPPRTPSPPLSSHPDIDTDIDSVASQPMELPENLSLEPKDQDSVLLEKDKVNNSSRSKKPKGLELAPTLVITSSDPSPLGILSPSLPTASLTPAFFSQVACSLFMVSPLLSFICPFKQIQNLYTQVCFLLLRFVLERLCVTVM
# How it was run: as §1
# ETV2 = target: T8, ETV2 (Homo sapiens, UniProt O00321 1-342); conditions: protein: recombinant; tags: N-terminal GST; dsDNA, one strand shown
# T8 sequence: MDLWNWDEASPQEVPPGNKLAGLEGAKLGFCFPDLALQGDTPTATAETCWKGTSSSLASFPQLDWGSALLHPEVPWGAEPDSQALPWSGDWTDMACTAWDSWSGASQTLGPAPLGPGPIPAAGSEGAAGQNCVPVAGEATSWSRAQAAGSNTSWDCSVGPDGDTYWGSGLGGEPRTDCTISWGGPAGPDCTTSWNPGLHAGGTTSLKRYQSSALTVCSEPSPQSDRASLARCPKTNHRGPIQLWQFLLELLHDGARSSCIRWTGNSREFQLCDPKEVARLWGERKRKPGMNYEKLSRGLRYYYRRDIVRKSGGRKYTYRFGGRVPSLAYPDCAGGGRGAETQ
# How it was run: as §1
# ELF3 = target: T9, ELF3 (Homo sapiens, UniProt P78545 1-371); conditions: protein: recombinant; tags: N-terminal GST; dsDNA, one strand shown
# T9 sequence: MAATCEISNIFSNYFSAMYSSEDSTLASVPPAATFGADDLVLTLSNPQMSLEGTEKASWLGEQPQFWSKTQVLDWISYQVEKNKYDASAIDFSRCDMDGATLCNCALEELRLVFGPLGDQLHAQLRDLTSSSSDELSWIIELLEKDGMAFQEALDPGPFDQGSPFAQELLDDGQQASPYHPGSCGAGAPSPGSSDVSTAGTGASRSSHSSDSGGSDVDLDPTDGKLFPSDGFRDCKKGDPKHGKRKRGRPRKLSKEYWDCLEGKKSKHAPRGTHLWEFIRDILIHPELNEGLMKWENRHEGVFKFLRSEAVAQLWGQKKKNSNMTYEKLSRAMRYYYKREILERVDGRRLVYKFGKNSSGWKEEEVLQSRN
# How it was run: as §1
# CRX = CRX (Homo sapiens, UniProt O43186 1-299); conditions: protein: recombinant; tags: N-terminal GST; dsDNA, one strand shown
# CRX, sequence (O43186 whole entry): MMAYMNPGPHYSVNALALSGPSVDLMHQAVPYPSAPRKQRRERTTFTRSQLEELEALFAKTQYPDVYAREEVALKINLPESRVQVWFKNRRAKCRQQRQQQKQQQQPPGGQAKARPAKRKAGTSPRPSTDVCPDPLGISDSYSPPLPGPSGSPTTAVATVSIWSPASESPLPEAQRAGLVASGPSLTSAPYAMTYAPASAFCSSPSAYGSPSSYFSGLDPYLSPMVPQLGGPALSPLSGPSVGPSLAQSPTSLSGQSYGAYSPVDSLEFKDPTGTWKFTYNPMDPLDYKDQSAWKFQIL
# How it was run: as §1
sequence,measurement,setting,value
TACTGG,binding signal,FLI1,"1.08 fold enrichment (6-mer frequency, TF over GST control)"
same,binding signal,GABPA,"1.19 fold enrichment (6-mer frequency, TF over GST control)"
same,binding signal,ERG,"1.13 fold enrichment (6-mer frequency, TF over GST control)"
same,binding signal,ELF1,"1.13 fold enrichment (6-mer frequency, TF over GST control)"
same,binding signal,SPI1,"1.08 fold enrichment (6-mer frequency, TF over GST control)"
same,binding signal,SPIB,"1.05 fold enrichment (6-mer frequency, TF over GST control)"
same,binding signal,ELK3,"1.07 fold enrichment (6-mer frequency, TF over GST control)"
same,binding signal,FEV,"1.01 fold enrichment (6-mer frequency, TF over GST control)"
same,binding signal,ETV5,"1.1 fold enrichment (6-mer frequency, TF over GST control)"
same,binding signal,HSF1,"1.49 fold enrichment (6-mer frequency, TF over GST control)"
same,binding signal,SPIC,"1.22 fold enrichment (6-mer frequency, TF over GST control)"
same,binding signal,ELF4,"1.19 fold enrichment (6-mer frequency, TF over GST control)"
same,binding signal,ELK4,"1.15 fold enrichment (6-mer frequency, TF over GST control)"
same,binding signal,ETV2,"1.3 fold enrichment (6-mer frequency, TF over GST control)"
same,binding signal,ELF3,"1.17 fold enrichment (6-mer frequency, TF over GST control)"
same,binding signal,CRX,"1.35 fold enrichment (6-mer frequency, TF over GST control)"
